PNC assembly inh – blocks assembly of the perinucleolar compartment. PC3M PTB-GFP, PNC prevalence imaging, 16 h; hits give low values. activity change (PNC), negative = inhibition, % at 10 µM. 3.1% of 140,000 active;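 active = readout at or below -70, meaning at least 70% loss of cells showing the perinucleolar compartment, a nuclear body marking cancer cells; inconclusive = readout between -30 and a set limit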
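PC3M cells stably expressing PTB-GFP, 750–1000 cells/well, treated 16 h at 37 °C with compound (23 nl of library stock), in duplicate. After paraformaldehyde fixation and Hoechst stain, imaged at 20x; PNC prevalence scored by image analysis.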
HPGD block – blocks human HPGD enzyme activity; P15428; purified HPGD, NADH fluorescence kinetic, PGE2 substrate; Potency, µM, usual class: inhibitors; 4.3% of 150,000 active; AID 894
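NADH formation kinetics: reaction with 30 uM PGE2 and 1 mM NAD+ (final), 20 nM enzyme, Tris-HCl pH 8 with Tween 20, after 15 min compound preincubation at room temperature. Fluorescence change, last versus first of five reads.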
ALDH1A1 inh – blocks purified human ALDH1A1 activity; P00352; Purified ALDH1A1, NADH fluorescence, propionaldehyde substrate; Potency, µM (highest dose often 75.3 µM), most hits filed as inhibitors; 7.3% of 220,000 active
Target sequence (P00352 whole entry, looked up): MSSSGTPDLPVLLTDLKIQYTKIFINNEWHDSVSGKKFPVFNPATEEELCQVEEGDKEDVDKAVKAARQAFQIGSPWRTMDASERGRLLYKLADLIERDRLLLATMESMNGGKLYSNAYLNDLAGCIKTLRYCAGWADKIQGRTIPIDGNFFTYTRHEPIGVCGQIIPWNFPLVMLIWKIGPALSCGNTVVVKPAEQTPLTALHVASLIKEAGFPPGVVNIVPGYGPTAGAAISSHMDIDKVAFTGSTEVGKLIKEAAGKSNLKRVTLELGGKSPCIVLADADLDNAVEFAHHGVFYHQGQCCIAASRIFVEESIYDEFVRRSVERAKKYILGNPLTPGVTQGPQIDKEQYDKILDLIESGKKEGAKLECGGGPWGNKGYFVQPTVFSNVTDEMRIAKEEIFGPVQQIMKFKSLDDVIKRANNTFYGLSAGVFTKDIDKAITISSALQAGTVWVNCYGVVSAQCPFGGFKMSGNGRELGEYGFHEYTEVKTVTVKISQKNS
Numbers stand for hits; . = inactive; ? = inconclusive; / = no result shown; [ ] = another dose, or the depositor's remark. Sampled rows, rich in hits. Any-hit rate of the full collection: about 11%. Unless noted, calls come from the whole dose curve; as a rule, active = well fitted inhibition curve with a large enough effect (not every such curve was filed as active); inconclusive = small, poorly fitted or top-dose-only effect, or another doubt; inactive = no such curve, though single readings can be large or run the other way.

SMILES | PNC assembly inh | HPGD block | ALDH1A1 inh
O=C(c1sc2cc(F)ccc2c1Cl)N1CCN(c2ccccc2)CC1 | ? | . | ?
Cc1cc(C)c(COCc2cc(/C=N/O)c(C)cc2C)cc1/C=N/O | . | 14µM | .
CCc1ccc(NC(=S)Nc2cccc(OC)c2)cc1 | . | . | .
Cc1cc(Oc2ccc(=O)n(C)n2)nc(SCc2ccccc2)n1 | / | / | .
CC(=O)Nc1cccc(/C(C)=N\NC(=O)c2ccc(Cn3nc([N+](=O)[O-])c(Cl)c3C)o2)c1 | . | . | .
O=C(Oc1ccc2c(-c3ccccc3)cc(=O)oc2c1)C1CCCCC1 | . | ? | 2.2µM
COc1ccc(NCc2ccc([N+](=O)[O-])s2)cc1 | . | . | .
Cc1cc(C(=O)N/N=C/c2ccc(C)o2)c2ccccc2n1 | -94 | ? | .
Cc1cnc(NC(=O)CSc2nnc(COc3c(C)cccc3C)o2)s1 | -119 | . | .
CCOc1ccc2nc(SCc3ccc(CC(=O)O)cc3)c(C#N)cc2c1 | / | / | .
N#CC(C#N)=Cc1ccc(OCC(=O)N2CCOCC2)cc1 | / | / | 8.91µM
O=C(Nc1ccc(Br)cc1)Nc1ccccc1Cl | / | / | .
CN(C)c1cccc(C(=O)n2cc(C(=O)c3cc(F)ccc3O)cn2)c1 | . | . | 4.47µM
CCOc1ccc(OCC)c(NC(=O)CN2CCN(c3cccc(C)c3)CC2)c1 | . | . | ?
c1ccc2c(c1)OCC(c1csc3ncnc(N4CCCC4)c13)O2 (stereo unspecified) | . | . | .
C/C1=C/CC(C)(C)/C=C/C/C(C)=C/CC1 | / | . | .
Cc1ccc(/C=C2/SC(=S)N(CCC(=O)N3CCN(c4ccccc4)CC3)C2=O)cc1 | ? | . | ?
COC(=O)c1c(NC(=O)CSc2ncnc3c2cnn3-c2ccccc2Cl)sc2c1CCCC2 | . | . | ?
CC(C)Cn1c(N)c(C(=O)CSc2nc3ccccc3c(=O)n2CCCN2CCOCC2)c(=O)n(C)c1=O | / | / | .
CN=c1scc(-c2cccs2)n1/N=C/c1ccccc1O | . | ? | .
CC(C)NC(=O)CN1CCN(C(=O)CCl)CC1 | / | / | 3.2µM
Cc1ccc(S(=O)(=O)NC2CCCC2)cc1C | . | . | ?
O=C1CSC(=S)N1/N=C\c1ccc(Cl)c([N+](=O)[O-])c1 | / | . | .[13.5 µM]
CCOC(=O)c1cc(NC(=O)Nc2ccccc2Cl)c(C)nc1C | / | / | .
CC(C)n1c(SCCCc2ccccc2)nc2c1c(=O)[nH]c(=O)n2C | . | 20µM | ?
SMILES | PNC assembly inh | HPGD block | ALDH1A1 inh
Cc1cccc(C(=O)N2CCCCCC2)c1 | . | 5µM | .
COC(=O)N/N=C/c1cn(Cc2c(Cl)cccc2Cl)c2ccccc12 | ? | . | ?
CCNC(=S)N/N=C1\C(=O)c2cccc3cccc1c23 | . | . | 10µM
C=CCNC(=O)c1ccccc1Cl | . | 16µM | .
O=C(OC(C(=O)NC1CCCC1)c1ccccc1F)c1ccco1 (stereo unspecified) | -139 | . | .
O=C1N/C(=N\N=C\c2cccs2)SC1Cc1ccc(Cl)c(Cl)c1 (stereo unspecified) | / | / | .
C/C(CC(=O)NCc1ccco1)=N\NC(=O)COc1ccc(C)cc1 | . | . | .
Cc1ccc(/C=N/n2c(C3CCCCC3)n[nH]c2=S)o1 | . | 28µM | ?
O=C(O)CNC(=S)N(Cc1ccccc1Cl)C1CCCC1 | / | / | .
O=S(=O)(Nc1nc2ccccc2nc1N1CCN(c2ccccn2)CC1)c1ccc(Cl)cc1 | . | . | 11µM
CC1(C)CC(=O)C(Sc2ccccc2C(=O)O)=C(O)C1 | ? | . | .
CCOC(=O)C1CN(S(=O)(=O)c2ccc(C)cc2)c2cc(S(=O)(=O)CC)ccc2O1 (stereo unspecified) | . | . | ?
Cc1nn(-c2ccccc2)c(C)c1C(=O)OCC(=O)NCc1ccco1 | . | . | 22.4µM
O=C(CN1CCc2ccccc2C1)N1CCN(S(=O)(=O)c2ccccc2)CC1 | . | . | ?
COc1ccc(-n2c(SCC(=O)Nc3cc(C)on3)nc3ccccc3c2=O)cc1Cl | / | / | .
CSC(=S)N(C)C1CCS(=O)(=O)C1 (stereo unspecified) | ? | . | .
Cn1c(CSCc2ccc(Cl)cc2)n[nH]c1=S | / | / | .
COc1ccc(C(C(=O)NCc2ccccc2)N(Cc2ccc3c(c2)OCO3)C(=O)c2cnccn2)cc1 (stereo unspecified) | ? | . | .
O=C(NNC1=NCCC1)c1cccc(S(=O)(=O)N2CCOCC2)c1 | . | . | .
O=C(COc1ccccc1)Nc1nnc(-c2ccccc2)o1 | . | . | .
CCOCCCNC(=O)/C(C#N)=C/c1ccc(-c2ccc(S(=O)(=O)N3CCOCC3)cc2)o1 | . | ? | ?
COc1ccc(N2C(N)=C(C#N)C(c3ccsc3)C3=C2CCCC3=O)c(OC)c1 (stereo unspecified) | -109 | . | .
COc1ccc(NC(=O)c2ccc(COc3ccc(C)cc3)o2)cc1 | / | / | .
O=C(CSc1ccc2c(c1)OCCO2)NCC1CCCO1 (stereo unspecified) | . | 16µM | ?
C=C(C(C)=O)C(O)/C=C/c1ccco1 (stereo unspecified) | / | . | .
SMILES | PNC assembly inh | HPGD block | ALDH1A1 inh
O[C@H]([C@H](O)[C@@H](O)c1nc2ccccc2[nH]1)[C@@H](O)c1nc2ccccc2[nH]1 | / | . | .[13.5 µM]
Cc1ccc(/C=C2/C(=O)c3ccc(C(=O)O)cc3C2=O)o1 | / | / | 7.1µM
COc1ccc(C(=O)N2CCC[C@@]3(CCN(Cc4ccncc4)C3)C2)cc1 | / | 35µM | 28µM
O=C(Nc1ccccc1)C(=O)Nc1ccccn1 | . | . | .
N#C/C(=N\Nc1ccc(Cl)cc1)C(=O)c1ccccc1 | . | . | .
Cc1cccc(NC(=O)CSc2nnc(-c3cc(C)n(-c4ccccc4)c3C)o2)c1C | . | . | ?
CC(=O)Oc1ccc2c(=O)c(-c3nc4ccccc4s3)coc2c1 | / | / | .
CC(=O)NC(Cc1cccc(F)c1)C(=O)NC1CCN(c2nnnn2-c2ccccc2)CC1 (stereo unspecified) | / | / | 1.4µM
Cc1cccc(NC(=O)N[C@@H](C)C(=O)O)c1 | -113.4 | . | .
CCOc1cc2c(cc1OCC)C(c1ccc(OC)cc1)N(c1ccccc1)C(=O)C2 (stereo unspecified) | . | . | .
O=C(Nc1ccc(Cl)cn1)C1COc2ccccc2O1 (stereo unspecified) | / | / | 22µM
Cc1c(C(=O)NN2CCOCC2)nn(-c2ccc(Cl)cc2Cl)c1-c1ccc(I)cc1 | / | . | .
c1ccc2c(c1)oc1c(Nc3ccc4c(c3)OCCO4)ncnc12 | . | . | .
CC(C)C(=O)Nc1cccc(NC(=S)NC(=O)c2ccc(Cl)cc2)c1 | ? | . | 10µM
Cc1ccccc1N1CCN(C(=S)c2ccccc2)CC1 | . | . | .
Cc1ccc(C(=O)NC(=S)Nc2ccc(NC(=O)c3cccc(Cl)c3)cc2)cc1 | ? | . | .
O=C(NCCc1ccccc1)C(=O)Nc1nccs1 | ? | . | .
O=C(/C=C/NNC(=O)c1ccc(Br)cc1)c1ccccc1 | . | . | 10µM
CCc1ccc(NC(=O)CSc2nc(O)cc(=O)n2C2CCCC2)cc1 | / | / | .
